The full data set covers some 7,900 targets. This sample favours those with a hit. About 0.6% of all pairs of compound and target were hits. A number with no mark means an inactive call.
Tests used:
Assay in all cases: log2 fold change, soluble protein after heating vs DMSO (PISA); higher = thermal stabilisation; K562 cells, 10 uM, 30 min; active = over 0.2 and 3.5 SD of the protein, either way, in both replicates (recomputed)
bafetinib = compound: Cc1ccc(NC(=O)c2ccc(CN3CC[C@H](N(C)C)C3)c(C(F)(F)F)c2)cc1Nc1nccc(-c2cncnc2)n1 [bafetinib]
Summary of the method: (§1)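 For each measurement, 10 μM compound was applied for 30 min to K562 cells at 2×10^6 cells/mL. Aliquots were heated for 3 min across 48°C-58°C, pooled, and extracted in PBS with 0.5% NP-40 at 4°C; the supernatant after 21,000xg for 90 min was soluble protein. This was quantified by TMTpro 16plex LC-MS/MS with channel sums equalised, and thermal stability was reported relative to control samples from duplicates, on a log2 fold-change scale.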

[1] = compound: Cc1cccc(CC(=O)N2CCc3c2ccc(-c2cn(C)c4ncnc(N)c24)c3F)n1
Summary of the method: as §1

nilotinib = compound: Cc1cn(-c2cc(NC(=O)c3ccc(C)c(Nc4nccc(-c5cccnc5)n4)c3)cc(C(F)(F)F)c2)cn1 [nilotinib]
Summary of the method: as §1

[2] = compound: Cc1nc(Nc2n[nH]c3c2CN(C(=O)N[C@H](CN(C)C)c2ccccc2)C3(C)C)c2sccc2n1
Summary of the method: as §1

dasatinib = compound: Cc1nc(Nc2ncc(C(=O)Nc3c(C)cccc3Cl)s2)cc(N2CCN(CCO)CC2)n1 [dasatinib]
Summary of the method: as §1

[3] = compound: Cc1ncc(-c2ccnc(Nc3ccc(S(C)(=O)=O)cc3)n2)n1C(C)C
Summary of the method: as §1

[4] = compound: Cn1cc(-c2ccc3c(c2)CCN3C(=O)Cc2cccc(C(F)(F)F)c2)c2c(N)ncnc21
Summary of the method: as §1

[5] = compound: Cn1cc(-c2ccc3nnc(C(F)(F)c4ccc5ncccc5c4)n3n2)cn1
Summary of the method: as §1

tipifarnib = compound: Cn1cncc1[C@@](N)(c1ccc(Cl)cc1)c1ccc2c(c1)c(-c1cccc(Cl)c1)cc(=O)n2C [tipifarnib]
Summary of the method: as §1

mubritinib = compound: FC(F)(F)c1ccc(/C=C/c2nc(COc3ccc(CCCCn4ccnn4)cc3)co2)cc1 [mubritinib]
Summary of the method: as §1

[6] = compound: NC(=O)Nc1cc(-c2cccc(F)c2)sc1C(=O)N[C@H]1CCCNC1
Summary of the method: as §1

[7] = compound: NC(=O)c1cnc(N[C@@H]2CCCC[C@@H]2N)nc1Nc1cccc(-n2nccn2)c1
Summary of the method: as §1

[8] = compound: NC1(c2ccc(-c3nc4ccn5c(=O)[nH]nc5c4cc3-c3ccccc3)cc2)CCC1
Summary of the method: as §1

[9] = compound: NCC(=O)Nc1ccc(-n2nc(C(F)(F)F)cc2-c2ccc3c(ccc4ccccc43)c2)cc1
Summary of the method: as §1

entinostat = compound: Nc1ccccc1NC(=O)c1ccc(CNC(=O)OCc2cccnc2)cc1 [entinostat]
Summary of the method: as §1

vorinostat = compound: O=C(CCCCCCC(=O)Nc1ccccc1)NO [vorinostat]
Summary of the method: as §1

citarinostat = compound: O=C(CCCCCCNC(=O)c1cnc(N(c2ccccc2)c2ccccc2Cl)nc1)NO [citarinostat]
Summary of the method: as §1

silmitasertib = compound: O=C(O)c1ccc2c(c1)nc(Nc1cccc(Cl)c1)c1ccncc12 [silmitasertib]
Summary of the method: as §1

[10] = compound: O=C1NC(=O)C(c2cnc3ccccn23)=C1c1cn2c3c(cc(F)cc13)CN(C(=O)N1CCCCC1)CC2
Summary of the method: as §1

[11] = compound: c1cc(OCCN2CCCCC2)cc(-c2n[nH]c3ccc(-c4nnc[nH]4)cc23)c1
Summary of the method: as §1

Sequence of UniProt P49189 (P49189 whole entry, looked up): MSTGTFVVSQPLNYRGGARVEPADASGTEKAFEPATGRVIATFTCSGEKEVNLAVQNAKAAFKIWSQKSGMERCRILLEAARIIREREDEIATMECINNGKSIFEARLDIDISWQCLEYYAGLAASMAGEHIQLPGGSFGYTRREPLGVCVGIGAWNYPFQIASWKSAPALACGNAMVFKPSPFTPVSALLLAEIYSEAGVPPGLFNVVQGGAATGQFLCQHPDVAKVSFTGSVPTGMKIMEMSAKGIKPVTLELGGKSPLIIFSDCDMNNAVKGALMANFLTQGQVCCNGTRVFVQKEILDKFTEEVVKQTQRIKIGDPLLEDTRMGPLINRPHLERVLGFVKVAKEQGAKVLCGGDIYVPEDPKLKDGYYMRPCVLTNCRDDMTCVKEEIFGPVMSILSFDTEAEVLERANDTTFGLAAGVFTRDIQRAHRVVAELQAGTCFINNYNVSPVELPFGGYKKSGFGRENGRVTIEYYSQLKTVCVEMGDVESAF
Sequence of UniProt Q9NX46 (Q9NX46 whole entry, looked up): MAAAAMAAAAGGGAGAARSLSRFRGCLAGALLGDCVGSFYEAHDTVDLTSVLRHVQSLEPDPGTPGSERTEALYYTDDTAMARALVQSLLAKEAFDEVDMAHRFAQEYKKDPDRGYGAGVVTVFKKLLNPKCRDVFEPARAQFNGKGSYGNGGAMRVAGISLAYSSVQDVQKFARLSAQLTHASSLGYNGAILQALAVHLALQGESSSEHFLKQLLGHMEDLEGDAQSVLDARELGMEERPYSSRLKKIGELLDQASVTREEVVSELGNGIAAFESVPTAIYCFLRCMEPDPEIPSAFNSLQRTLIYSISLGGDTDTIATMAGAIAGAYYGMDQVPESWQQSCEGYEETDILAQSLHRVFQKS
Sequence of UniProt Q10589 (Q10589 whole entry, looked up): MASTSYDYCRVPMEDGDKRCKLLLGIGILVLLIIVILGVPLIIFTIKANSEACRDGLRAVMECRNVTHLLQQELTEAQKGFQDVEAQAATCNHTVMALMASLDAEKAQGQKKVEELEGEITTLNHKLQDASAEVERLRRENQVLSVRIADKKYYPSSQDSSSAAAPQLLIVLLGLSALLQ
Sequence of UniProt Q14137 (Q14137 whole entry, looked up): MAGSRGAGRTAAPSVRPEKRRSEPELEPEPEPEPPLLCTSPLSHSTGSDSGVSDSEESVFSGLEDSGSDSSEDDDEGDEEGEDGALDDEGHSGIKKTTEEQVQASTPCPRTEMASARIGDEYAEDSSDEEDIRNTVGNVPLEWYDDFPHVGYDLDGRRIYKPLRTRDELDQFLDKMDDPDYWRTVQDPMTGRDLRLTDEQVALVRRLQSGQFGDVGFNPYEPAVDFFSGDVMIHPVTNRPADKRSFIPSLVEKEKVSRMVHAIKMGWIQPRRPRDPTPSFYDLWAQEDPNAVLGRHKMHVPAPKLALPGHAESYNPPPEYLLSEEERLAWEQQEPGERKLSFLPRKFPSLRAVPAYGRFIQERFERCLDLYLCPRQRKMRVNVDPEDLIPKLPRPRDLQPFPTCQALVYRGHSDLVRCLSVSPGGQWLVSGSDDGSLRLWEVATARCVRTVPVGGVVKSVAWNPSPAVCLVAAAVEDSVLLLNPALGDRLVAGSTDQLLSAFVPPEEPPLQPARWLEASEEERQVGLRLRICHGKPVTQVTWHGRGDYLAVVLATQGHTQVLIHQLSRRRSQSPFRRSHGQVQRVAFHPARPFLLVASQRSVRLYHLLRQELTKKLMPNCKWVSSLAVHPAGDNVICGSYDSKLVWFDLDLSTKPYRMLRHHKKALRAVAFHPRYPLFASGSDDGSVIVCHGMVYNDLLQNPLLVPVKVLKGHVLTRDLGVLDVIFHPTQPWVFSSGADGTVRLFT
Sequence of UniProt Q92560 (Q92560 whole entry, looked up): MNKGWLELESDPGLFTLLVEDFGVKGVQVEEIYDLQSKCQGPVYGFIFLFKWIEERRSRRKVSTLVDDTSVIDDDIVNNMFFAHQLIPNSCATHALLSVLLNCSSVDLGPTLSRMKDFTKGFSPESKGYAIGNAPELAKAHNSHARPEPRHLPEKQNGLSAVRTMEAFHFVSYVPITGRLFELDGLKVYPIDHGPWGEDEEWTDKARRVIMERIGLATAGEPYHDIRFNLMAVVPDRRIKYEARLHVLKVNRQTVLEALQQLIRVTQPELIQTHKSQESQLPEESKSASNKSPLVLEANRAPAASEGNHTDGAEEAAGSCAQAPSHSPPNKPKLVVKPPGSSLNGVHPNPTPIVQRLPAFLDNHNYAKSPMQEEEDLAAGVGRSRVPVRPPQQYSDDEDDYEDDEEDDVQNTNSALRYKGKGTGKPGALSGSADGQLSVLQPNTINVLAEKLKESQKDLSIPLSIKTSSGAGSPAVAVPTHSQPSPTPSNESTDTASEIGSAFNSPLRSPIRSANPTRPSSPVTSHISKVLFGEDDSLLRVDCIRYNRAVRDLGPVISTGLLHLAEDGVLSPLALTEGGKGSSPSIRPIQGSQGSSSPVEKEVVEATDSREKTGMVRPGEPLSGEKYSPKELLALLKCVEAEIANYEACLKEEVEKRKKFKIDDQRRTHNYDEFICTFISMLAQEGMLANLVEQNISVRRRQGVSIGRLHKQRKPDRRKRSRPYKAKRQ
Sequence of UniProt P42330 (P42330 whole entry, looked up): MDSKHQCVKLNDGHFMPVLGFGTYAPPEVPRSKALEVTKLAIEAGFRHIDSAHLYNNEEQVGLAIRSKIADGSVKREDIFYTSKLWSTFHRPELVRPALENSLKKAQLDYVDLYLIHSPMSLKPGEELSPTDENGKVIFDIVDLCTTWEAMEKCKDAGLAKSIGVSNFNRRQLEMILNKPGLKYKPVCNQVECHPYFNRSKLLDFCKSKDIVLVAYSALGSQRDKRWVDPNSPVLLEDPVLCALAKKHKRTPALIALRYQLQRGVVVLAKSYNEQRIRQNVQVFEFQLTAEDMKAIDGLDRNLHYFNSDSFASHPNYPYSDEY
Sequence of UniProt O94973 (O94973 whole entry, looked up): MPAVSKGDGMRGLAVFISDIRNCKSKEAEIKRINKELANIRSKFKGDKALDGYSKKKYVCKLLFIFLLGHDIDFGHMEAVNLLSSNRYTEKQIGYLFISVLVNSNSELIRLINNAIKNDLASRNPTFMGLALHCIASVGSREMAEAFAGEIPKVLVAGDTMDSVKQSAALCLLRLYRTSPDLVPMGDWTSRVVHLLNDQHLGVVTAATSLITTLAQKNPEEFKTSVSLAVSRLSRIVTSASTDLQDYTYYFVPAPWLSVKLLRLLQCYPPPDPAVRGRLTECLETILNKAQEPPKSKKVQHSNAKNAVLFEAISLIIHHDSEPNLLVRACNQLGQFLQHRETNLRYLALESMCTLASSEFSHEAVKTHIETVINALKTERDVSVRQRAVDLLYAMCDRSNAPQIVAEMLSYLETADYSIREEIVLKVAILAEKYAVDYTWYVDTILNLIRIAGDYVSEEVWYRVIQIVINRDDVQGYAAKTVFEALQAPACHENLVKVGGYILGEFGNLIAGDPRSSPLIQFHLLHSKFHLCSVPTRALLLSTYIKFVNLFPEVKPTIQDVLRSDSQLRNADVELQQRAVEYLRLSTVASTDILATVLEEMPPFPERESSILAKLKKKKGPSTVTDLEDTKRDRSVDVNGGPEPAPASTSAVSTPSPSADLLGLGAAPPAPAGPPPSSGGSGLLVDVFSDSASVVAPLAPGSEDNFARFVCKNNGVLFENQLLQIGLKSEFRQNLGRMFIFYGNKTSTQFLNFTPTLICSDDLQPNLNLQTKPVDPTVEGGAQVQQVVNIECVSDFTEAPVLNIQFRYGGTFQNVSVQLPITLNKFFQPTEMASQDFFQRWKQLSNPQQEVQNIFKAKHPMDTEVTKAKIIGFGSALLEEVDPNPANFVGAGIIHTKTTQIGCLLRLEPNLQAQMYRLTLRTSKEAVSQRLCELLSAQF
Sequence of UniProt Q9NX38 (Q9NX38 whole entry, looked up): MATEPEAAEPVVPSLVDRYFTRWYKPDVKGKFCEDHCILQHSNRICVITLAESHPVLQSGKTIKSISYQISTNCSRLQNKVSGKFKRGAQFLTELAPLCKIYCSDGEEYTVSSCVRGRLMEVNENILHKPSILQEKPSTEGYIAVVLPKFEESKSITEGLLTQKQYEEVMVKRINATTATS

| Target | log2 fold change (bafetinib) | log2 fold change [1] | log2 fold change (nilotinib) | log2 fold change [2] | log2 fold change (dasatinib) | log2 fold change [3] | log2 fold change [4] | log2 fold change [5] | log2 fold change (tipifarnib) | log2 fold change (mubritinib) | log2 fold change [6] | log2 fold change [7] | log2 fold change [8] | log2 fold change [9] | log2 fold change (entinostat) | log2 fold change (vorinostat) | log2 fold change (citarinostat) | log2 fold change (silmitasertib) | log2 fold change [10] | log2 fold change [11] |
| --- | --- | --- | --- | --- | --- | --- | --- | --- | --- | --- | --- | --- | --- | --- | --- | --- | --- | --- | --- | --- |
| AP2A2 isoform 2 (UniProt O94973) | 0.02 | 0.031 | -0.027 | 0.009 | 0.062 | -0.018 | 0.006 | -0.074 | -0.006 | 0.035 | -0.155 | 0.052 | -0.003 | -0.013 | 0.002 | 0.034 | -0.023 | -0.016 | -0.113 | -0.156 |
| BST2 (UniProt Q10589) | 0.061 | -0.009 | 0.048 | -0.059 | -0.016 | -0.096 | -0.052 | 0.029 | 0.036 | -0.015 | 0.031 | 0.02 | 0.003 | 0.132 | 0.03 | -0.026 | -0.058 | 0.009 | 0.112 | -0.092 |
| ADPRHL2 (UniProt Q9NX46) | 0.201 | 0.029 | 0.013 | 0.164 | -0.034 | 0.124 | 0.082 | 0.052 | -0.159 | 0.349 (active) | -0.022 | -0.02 | -0.056 | -0.045 | 0.027 | -0.039 | 0.076 | -0.045 | -0.028 | 0.055 |
| BAP1 (UniProt Q92560) | 0.252 | -0.071 | 0.007 | 0.053 | -0.031 | 0.006 | -0.086 | -0.064 | 0.076 | -0.201 | -0.073 | 0.085 | 0.073 | 0.012 | -0.054 | 0.13 | 0.058 | 0.04 | 0.076 | -0.142 |
| AKR1C3 (UniProt P42330) | 0.018 | -0.03 | 0.025 | 0.004 | -0.038 | 0.078 | 0.068 | 0.557 (active) | 0.862 (active) | -0.147 | 0.119 | 0.064 | 0.235 | -0.032 | 0.106 | -0.058 | 0.049 | 0.126 | 0.211 | 0.154 |
| BOP1 (UniProt Q14137) | 0.031 | -0.083 | -0.028 | -0.159 | 0.02 | -0.122 | -0.038 | -0.087 | 0.114 | -0.114 | 0.002 | -0.027 | 0.04 | -0.018 | -0.004 | 0.107 | 0.035 | 0.038 | -0.351 (active) | -0.073 |
| ALDH9A1 isoform 3 (UniProt P49189) | -0.003 | 0.001 | 0.012 | -0.019 | 0.025 | -0.018 | 0.041 | 0.001 | -0.002 | -0.005 | 0.04 | -0.025 | -0.011 | -0.05 | 0.003 | -0.003 | 0.025 | -0.045 | -0.033 | 0.015 |
| ABITRAM (UniProt Q9NX38) | 0.016 | 0.116 | -0.327 | -0.146 | -0.316 | -0.442 (active) | -0.004 | 0.026 | -0.031 | 0.046 | -0.018 | -0.12 | -0.194 | 0.008 | 0.008 | -0.089 | 0.046 | 0.094 | -0.015 | -0.006 |

Reference: the supplement of paper PMC10849652
